Data from PubChem BioAssay (NCATS).
Results filed as inconclusive are left out. The source made the active and inactive calls. Calls follow the shape of the dose curve; as a rule, active = well fitted curve in the direction sought with a large enough effect; inconclusive = small, poorly fitted or top-dose-only effect, or another doubt; inactive = no such curve, though single readings can be large; an effect the other way counts as inactive or inconclusive.

How the values were obtained:
[1] = Cell Viability - Mesenchymal (AID 546); conditions: mesenchymal cells viability, qHTS; series mostly up to 91.7 µM;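 also: cells exposed to compound for 40 hours before reading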
How it was run: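 AC50 values reflect the drop in intracellular ATP in a human kidney mesenchymal line derived from normal glomeruli. Treatment lasts 40 hr at 37 °C in complete medium, and the signal comes from CellTiter-Glo luminescence.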

[2] = Cellular Toxicity (caspase-3) HepG2 (AID 654); conditions: HepG2 caspase-3 activation, luminescence, 0% = DMSO only, 100% = tamoxifen; series mostly up to 92.2 µM;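 also: cells exposed to compound for 16 hours before reading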
How it was run: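 HepG2 cells (1500/well) in complete medium were treated with compounds for 16 hr at 37 °C. Caspase-3/7 activity was then read as luminescence from peptide-aminoluciferin cleavage. AC50 came from Hill fits, normalized to DMSO and 100 uM tamoxifen.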

[3] = Cellular Toxicity (caspase-3) Jurkat (AID 655); conditions: Jurkat caspase-3 activation, luminescence, DMSO = 0%, tamoxifen = 100%; series mostly up to 92.2 µM;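 also: cells exposed to compound for 16 h at 37 °C before reading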
How it was run: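 5000 Jurkat cells/well; compound 16 hr, 37 °C; Caspase-Glo 3/7 added, 20 min RT; luminescence read. Norm: DMSO = 0%, tamoxifen 100 uM = 100%. AC50, Hill model.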

[4] = Cellular Toxicity (caspase-3) HUV-EC-C (AID 656); conditions: HUV-EC-C cells, caspase-3 activation (apoptosis), vehicle = 0, 100 µM tamoxifen = 100%; series mostly up to 92.2 µM
How it was run: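 qHTS; HUV-EC-C, 1000 cells/well; 5 hr settle, 16 hr cmpd, 37°C; Caspase-Glo 3/7, 20 min RT; luminescence. Norm: DMSO = 0%, tamoxifen 100 uM = 100%. Hill-fit AC50.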

[5] = Cellular Toxicity (caspase-3) SHSY5Y (AID 657); conditions: SH-SY5Y caspase-3 activation, DMSO zero, 10 µM staurosporine = 100%; series mostly up to 91.7 µM;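 also: cells exposed to compound for 16 hours at 37 °C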
Text: NIH Chemical Genomics Center [NCGC]
NIH Molecular Libraries Screening Centers Network [MLSCN]
National Institutes of Environmental Health Sciences [NIEHS]
National Toxicology Program [NTP]
We have developed a 1536-well cell-based assay for quantitative high throughput screening (qHTS) against a number of cell lines to determine in vitro caspase 3/7 activity of small molecules. This particular assay uses the SH-SY5Y cell line which is derived from human neuroblastoma.
NCGC Assay Protocol Summary:
The Caspase-Glo 3/7 assay (Promega) is a homogeneous method to measure caspase-3 and caspase-7 activities in cultured cells. The quantitation of caspase 3/7 activity is based on the cleavage of a peptide-aminoluciferin substrate. […]
Using the Caspase-Glo 3/7 assay, the amount of caspase 3/7 activity was measured in the SH-SY5Y cell line with complete culture medium following compound treatment for 16 hours. […] Library compounds were measured for their ability to cause the activation of caspase 3/7 in the cell line, as reflected by an increase in luminescence signal, in a concentration-dependent manner. […] AC50 values were determined from concentration-response data modeled with the standard Hill equation. […]
8. Detection; Luminescence; Viewlux plate reader
Keywords: caspase 3/7, apoptosis, SH-SY5Y cell line, luminescence, NTPHTS, NTPHTS_NCGC, NIEHS, EPA, DSSTox, MLSMR, MLSCN, NIH Roadmap, qHTS, NCGC

[6] = Cellular Toxicity (caspase-3) BJ (AID 658); conditions: BJ fibroblasts, luminescence, normalized: DMSO 0%, staurosporine 100%; series mostly up to 91.7 µM
How it was run: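 Readout: Caspase-Glo 3/7 luminescence increase in BJ cells after 16 hr treatment at 37 °C. Staurosporine and tamoxifen served as positive controls; AC50 values came from Hill modelling of data normalized to DMSO and 10 uM staurosporine.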

[7] = Cellular Toxicity (caspase-3) MRC-5 (AID 659); conditions: MRC-5 cells, luminescence, normalized: DMSO 0%, 10 µM staurosporine 100%; series mostly up to 91.7 µM
How it was run: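 Concentration-dependent caspase 3/7 activation is measured in human normal lung fibroblasts (MRC-5) following 16-hour treatment. AC50 values come from standard Hill-equation modeling of luminescence normalized to DMSO and 10 uM staurosporine.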

[8] = Cellular Toxicity (caspase-3) Mesangial (AID 660); conditions: mesangial cells, normalized: DMSO 0%, 100 µM tamoxifen 100%; series mostly up to 91.7 µM;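 also: cells exposed to compound for 16 h before the caspase read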
How it was run: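 Human renal glomerular mesangial cells (1000/well) were treated with compounds for 16 h at 37 °C in complete medium, then caspase 3/7 activity was read by Caspase-Glo luminescence. Data were normalized to DMSO and 100 uM tamoxifen; AC50 from Hill fits.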

[9] = Cellular Toxicity (caspase-3) SK-N-SH (AID 661); conditions: SK-N-SH caspase-3 activation, qHTS, DMSO as zero, staurosporine as full; series mostly up to 91.7 µM
How it was run: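 SK-N-SH human neuroblastoma cells (1500/well) were treated with compounds for 16 hr at 37 °C in complete medium; caspase 3/7 activity was read by Caspase-Glo luminescence. AC50 came from Hill fits of data normalized to DMSO and 10 uM staurosporine.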

Measured: outcome

CC(=O)C(C)=O
inactive: all assays above

NC(=O)c1ccccc1
inactive: all assays above
